Reference: PubChem BioAssay (NCI)
Compounds without any hit were thinned out: in the full panel of roughly 79,000, 15% have a hit. Values without a mark were called inactive. The source made the active and inactive calls. Rule as the data show it: active = growth inhibition above about 70%; inactive = the rest.

What was measured:
[1] = NCI Yeast Anticancer Drug Screen. Data for the rad50 strain (AID 155);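 also: 0% = growth of vehicle-only cultures of the same strain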; settings: S. cerevisiae rad50 strain growth inhibition; at 50.0 µM; active compounds read high
Outline: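 Compounds were tested on a yeast strain with an engineered DNA damage repair alteration; the reported value is growth inhibition normalised to vehicle treatment.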

[2] = NCI Yeast Anticancer Drug Screen. Data for the mec2-1 strain (AID 157); settings: S. cerevisiae mec2-1 strain, at 50.0 µM, active compounds read high
Outline: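 Each compound was tested on mec2-1 yeast, a strain altered in DNA damage repair or cell cycle control. Growth inhibition is reported relative to vehicle.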

[3] = NCI Yeast Anticancer Drug Screen. Data for the sgs1 mgt1 strain (AID 161);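 also: 0% = growth of cultures given vehicle only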; settings: S. cerevisiae sgs1 mgt1 strain, at 50.0 µM, active compounds read high
Outline: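 Genetically altered yeast, compound exposure, growth inhibition relative to vehicle.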

[4] = NCI Yeast Anticancer Drug Screen. Data for the cln2 rad14 strain (AID 165);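 also: 0% = growth equal to vehicle treated cultures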; settings: S. cerevisiae cln2 rad14 strain, at 50.0 µM, active compounds read high
Outline: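 Test compounds were added to cln2 rad14 yeast cultures; inhibition of growth was then determined by comparison with vehicle treatment.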

[5] = NCI Yeast Anticancer Drug Screen. Data for the bub3 strain (AID 167); settings: S. cerevisiae bub3 mutant strain, at 50.0 µM, active compounds read high
Outline: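 Growth of a checkpoint-deficient yeast mutant is measured after compound exposure. Values represent inhibition relative to vehicle.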

[6] = NCI Yeast Anticancer Drug Screen. Data for the mlh1 rad18 strain (AID 175); settings: S. cerevisiae mlh1 rad18 strain growth inhibition; at 50.0 µM; active compounds read high
Outline: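 Inhibition values reflect reduced growth of mutant yeast versus vehicle-treated controls following compound exposure; the mutations affect DNA damage repair.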

SMILES | growth inhibition [1] | growth inhibition [2] [%] | growth inhibition [3] | growth inhibition [4] | growth inhibition [5] | growth inhibition [6]
CSc1ccc(NC(=O)Nc2cccc(C(C)=O)c2)cc1 | 2.15% | 31.2 | 10.3% | -17.1% | 43% | 24.8%
CCCCNC(=O)C(C)S(=O)(=O)c1ccc(C)cc1 (stereo unspecified) | 6.6% | 16.4 | -17.3% | -21.7% | -2% | 11.8%
O=C(CCC(=O)Nc1ccc(Cl)c(Cl)c1)Nc1ccc(Cl)c(Cl)c1 | 50.9% | 46.5 | 49% | 39.1% | 78.2% (active) | 63%
Cc1cccc(-n2c(C)nc3[nH]cc(C)c3c2=N)c1 | 0.15% | 0.65 | 2.05% | -21.9% | 0.55% | 11.1%
CC1(CO)CCCC1NCCNC1CCCC1(C)CO (stereo unspecified) | 8.6% | -6.7 | 3.35% | 10.3% | -27.9% | 15.5%
Cc1cc2nc(C(C)(C)O)[nH]c2cc1C | 0.2% | -4.8 | 2.8% | 8.2% | 1.6% | 13.2%
COCC1OC(n2cc(C)c(=O)n(C)c2=O)CC1OC (stereo unspecified) | 1.2% | 7.2 | 19.9% | -7.15% | 24.4% | 8%
CCCCNCC1COc2cccc(OCC)c2O1 (stereo unspecified) | 17.1% | -0.1 | -2% | 9.7% | -6.75% | 4%
N=C(N)c1ccc(NC(=O)c2ccc(C(=O)Nc3ccc(C(=N)N)cc3)c(N)c2)cc1 | 9.9% | 18.1 | -7.6% | -7.85% | -1.95% | -7.3%
CCOC(=O)C1CCC(=O)C(CC)=C1C (stereo unspecified) | -6.8% | -40.3 | 8.5% | -1.85% | -6.5% | -6.5%
O=c1c2c(no[n+]2[O-])c2ccccc2n1-c1ccccc1 | 96.7% (active) | 66 | 92.4% (active) | 86% (active) | 97.2% (active) | 96% (active)
CCCOC(=O)Nc1cccc(Cl)c1 | 49.5% | -8.7 | 13.6% | -9.95% | -9.35% | 12.4%
COC1(OC)C2(Cl)C(Cl)=C(Cl)C1(Cl)C1CCCCCC12 (stereo unspecified) | -4.95% | 2.8 | 1.85% | -60.7% | -8.4% | 8.15%
N#Cc1ccccc1OCCCCCCCCCCOc1ccccc1C#N | -2.8% | -4.15 | -19.6% | 31.4% | -1% | 3.8%
C=C1C(=O)OC2C=C(C)C3C(OC(=O)c4ccccc4)CC(C)(O)C3CC12 (stereo unspecified) | 1.4% | -41.4 | 3.05% | 16.6% | -2.75% | 0.45%
O=C(CBr)Nc1ccccc1[N+](=O)[O-] | 8.3% | -1.35 | 5.8% | 0.4% | 6.05% | -5.4%
CC(=O)COc1ccccc1 | -2.7% | -10.5 | 7.75% | 6.45% | -6.85% | 15.4%
O=C(O)Cc1ccccc1-c1ccccc1 | -22.2% | -8.15 | -19.2% | 22.4% | -6.2% | -43.2%

SMILES | growth inhibition [1] | growth inhibition [2] [%] | growth inhibition [3] | growth inhibition [4] | growth inhibition [5] | growth inhibition [6]
O=C(O)c1cccc(NC(=O)C(F)(F)F)c1 | -1.1% | 1.6 | -18.9% | -29.4% | -6.05% | -2.15%
CCc1cccc(CC)c1N(C(C)=O)C(C)=O | 8.55% | -1.3 | -11.7% | -8.85% | 19.2% | 3.2%
CC(=O)Nc1cscc1NC(C)=O | -3.8% | -10.7 | 6.05% | -0.2% | 16.9% | -9.5%
Cc1ccc2nc(C)cc(N=[N+]=[N-])c2c1 | -35.6% | -21.8 | -17.1% | -58.9% | -2.2% | -11.5%
CCOC(=O)C(Nc1cc([N+](=O)[O-])ccc1C(=O)N1CCCCC1)(C(=O)OCC)N1CCCCC1 | 4.6% | 12.8 | 13.8% | 3.8% | 0.2% | 15%
C[S+]1CC2C3CC(C#N)C(C3)C2C1 (stereo unspecified) | 2.4% | 11.2 | 2.95% | -28.1% | -1.85% | 16.9%
CC(=O)c1sc(/N=C\c2c(O)c3ccccc3oc2=O)nc1C | -53.5% | -49.6 | -40.2% | -3.25% | -36.2% | -33.8%
COc1ccc(OC)c(NC(=O)Nc2ccc(I)cc2)c1 | 46.8% | 42 | 33.9% | 15.1% | 52.9% | 56%
COc1ccc(C(=Cc2cc(OC(C)=O)c3ccccc3c2OC(C)=O)c2ccc(OC)cc2)cc1 | 13.1% | -8.8 | -8% | -15.9% | 3.7% | -0.5%
CCCC(CCC)(CCC)CCN(C)C | -6.85% | -5.95 | -14.9% | -23.9% | -8.65% | -33.8%
O=C(c1nc2ccccc2[nH]1)N1CCN(c2ccccc2)CC1 | 2.95% | -1.55 | -9% | 5.55% | 1.35% | 7.3%
NC(=O)C1C=CN(Cc2ccccc2)C=C1 | -5.2% | 7.45 | -0.65% | -12.8% | 23.4% | 7.3%
CN(C)C(=S)/N=c1\ssc(=S)n1Cc1ccccc1 | -10.4% | -24.9 | -4.55% | 16.4% | -17.9% | -86.5%
CCOc1ccccc1/C=C(\C#N)c1cccc(Cl)c1 | 42.6% | 9.75 | 29.9% | 13.8% | 19.5% | -4.15%
Oc1ccc2ccc3[nH]cnc3c2c1 | -22.5% | -25.4 | -9% | 2.1% | -8.9% | 0.15%
O=C(Nc1ccc(Cl)cc1)Nc1nnc(-c2cc([N+](=O)[O-])cc([N+](=O)[O-])c2)o1 | -2.1% | 20.8 | 28.8% | -13.3% | -32.6% | -2.25%
Cc1[nH]nc2c1NC(=O)OC2 | -3.1% | -1.1 | 1.5% | -23.4% | -8.15% | 2.45%
O=C(c1ccc(Cl)cc1)C1C(c2ccccc2)C1[N+](=O)[O-] (stereo unspecified) | 11.2% | -11.2 | -3.2% | -28.9% | 16.4% | 31%
